Measurements taken from PubChem BioAssay (NCI).
Compounds without any hit were thinned out: in the full panel of roughly 83,000, 20% have a hit.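 The endpoint reported here, percent growth, reads 100 for growth as untreated, 0 for no net growth and -100 for all cells dead.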 Unmarked numbers belong to inactive results. Active and inactive are the calls of the source. How the source made its calls: active means growth percent below 10; inactive means the rest.

Tests used:
Assay in all cases: NCI-60 one-dose screen, 48 h (100 = growth as untreated, 0 = no growth, -100 = all killed)
Settings in all cases: 10 µM unless noted
[1] = tested on: HCT-15 colon
[2] = tested on: HT29 colon
[3] = tested on: SNB-75 CNS
[4] = tested on: SNB-19 CNS
[5] = tested on: U251 CNS
[6] = tested on: PC-3 prostate
[7] = tested on: SK-MEL-5 melanoma
[8] = tested on: UACC-62 melanoma
[9] = tested on: LOX IMVI melanoma
[10] = tested on: SK-MEL-28 melanoma
[11] = tested on: SK-MEL-2 melanoma
[12] = tested on: SN12C renal
[13] = tested on: UO-31 renal
[14] = tested on: TK-10 renal
[15] = tested on: ACHN renal
[16] = tested on: CAKI-1 renal
[17] = tested on: A498 renal
[18] = tested on: CCRF-CEM leukemia
[19] = tested on: MOLT-4 leukemia
[20] = tested on: EKVX NSCLC

SMILES	growth [1]	growth [2]	growth [3]	growth [4]	growth [5]	growth [6]	growth [7]	growth [8]	growth [9]	growth [10]	growth [11]	growth [12]	growth [13]	growth [14]	growth [15]	growth [16]	growth [17]	growth [18]	growth [19]	growth [20]
CN(C)CCCN1c2ccccc2CCc2ccccc21	96.6%	83.5%	50.8%	94.1%	91.6%	82.8%	75.3%	94%	106%	102%	105%	80.1%	83.2%	93.3%	91.4%	84.6%	124%	97.6%	83.7%	
O=C(/C=C/c1cn(-c2ccccc2)nc1-c1ccccc1)OCc1cn(-c2cccc([N+](=O)[O-])c2)nn1	95.2%	86.3%	74.3%	87.8%	78.3%	67.4%	100%	73.5%	90.1%	92.1%	87.8%	92.7%		98.6%	90.1%	82.5%		81.1%	85.8%	85.9%
O=C1Nc2ccccc2/C1=C\c1nc(C2CCN(S(=O)(=O)c3ccc(F)cc3)CC2)n2ccccc12	90.5%	67.7%	-10.4% (active)	-6.15% (active)	41.3%	65.6%	75.3%	39.1%	49.2%	60.3%	17.8%	46%	68.2%	60.1%	55.6%	57.8%	82.9%	95.1%	100%	
CCCCc1nc(Cl)c(C2CC(c3ccc(S(N)(=O)=O)cc3)=NN2c2cc(Cl)cc(Cl)c2)[nH]1 (stereo unspecified)	45.7%	23.3%	62.2%	36.4%	23.5%	36.4%	57.9%	38.8%	-6.25% (active)	55.2%	47.2%	48.6%		84.6%	59.7%	40.5%	81.7%	26.2%	12.3%	51.3%
CCn1c(Cc2ccccc2Nc2c(Cl)cccc2Cl)nnc1SCC(=O)Nc1ccccc1C(F)(F)F	84.6%	81.8%	92.9%	86.5%	93.3%	67.4%	92%	63.1%	93.9%	107%	79.9%	77.1%		88%	106%	87.1%	64.5%	108%	70.2%	82.8%
O=C(NO)c1ccc(CNc2cccc3nc(C4CC4)n(-c4ccccc4)c(=O)c23)cc1	7.98% (active)	24.8%	33%	25.9%	-7.99% (active)	-47% (active)	2.95% (active)	-22.2% (active)	-34.9% (active)	9.83% (active)	53.7%	15.5%		13.6%	3.75% (active)	7.51% (active)	13.7%	-13.3% (active)	-21.7% (active)	42.2%
O=C(/C=C/c1ccccc1Br)c1cccc(OCCCCOc2cccc(C(=O)/C=C/c3ccccc3Br)c2)c1	81.6%	89.3%	79.7%	90.8%	77%	92%	98.7%	78.8%	86.4%	102%	104%	96.6%	81.3%	117%	98.6%	91.9%	108%	88.5%		
